The results in this text go back to PubChem BioAssay (EPA / NIEHS).

A short description of experiment [1]: ACEA_ER_80hr: ACEA Biosciences xCELLigence Real-Time Cell Analysis on Estrogen Receptor Agonism for Proliferation (AID 2282667; active = hit-call score of the fitted dose curve at least 0.9, where 1 is the maximum). The note with it: T47D proliferation, impedance (xCELLigence), 80 h. In short, it runs like this: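 T47D human breast cells were seeded on electrode plates, monitored overnight, then exposed continuously to compounds in eight-point 1:4 dilutions from 100 uM (max 0.5% DMSO). Impedance-based growth was read at 80 h, fitted upward relative to DMSO.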

Experiment [2] is described as follows: ATG_CRE_CIS: Attagene CIS-FACTORIAL HepG2 Assay for human cAMP Responsive Element (CRE) binding protein 3 (AID 2282926). The settings on record: HepG2 CRE cis-reporter, Attagene multiplexed mRNA; actives raise or lower the signal. In outline:
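Capillary electrophoresis of 6-FAM-labelled, HpaI-digested PCR products quantified reporter transcripts. These came from HepG2 transiently transfected with cis-element reporters and exposed to test chemicals for 24 hours, with DMSO defining baseline activity.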

Experiment [3] concerns the target CCAAT/enhancer-binding protein beta (Homo sapiens) (UniProt P17676). Put plainly: ATG_C_EBP_CIS: Attagene CIS-FACTORIAL HepG2 Assay for human CCAAT/Enhancer Binding Protein (C/EBP) beta (AID 2282927). The note with it: HepG2 Attagene cis-factorial transcription factor reporter; actives raise or lower the signal. In short, it runs like this: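 HepG2 transiently transfected with multiplexed reporter units under cis-regulatory promoters reporting endogenous C/EBPb activity. After 24 h exposure, reporter mRNA assayed by RT-PCR, fluorescent labelling, HpaI digestion and capillary electrophoresis; bidirectional fitting versus DMSO.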

The nature of experiment [4]: ATG_CMV_CIS: Attagene CIS-FACTORIAL HepG2 Assay for human CMV (Internal Marker) (AID 2282928).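 Also: endpoint acts as a background internal control marker rather than a target.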 The note with it: HepG2 CMV promoter reporter, transcription factor profiling; actives raise or lower the signal. In outline: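 Reporter transcripts from transfected HepG2 cells are isolated after 24 h of chemical dosing, reverse-transcribed and amplified. Fragments labeled with 6-FAM are cut with HpaI and quantified by capillary electrophoresis; DMSO defines baseline.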

Experiment [5] in a line: ATG_DR4_LXR_CIS: Attagene CIS-FACTORIAL HepG2 Assay for human Liver X Receptor (LXR), DR4 submotif (AID 2282929). The settings on record: HepG2 Attagene DR4 cis-reporter, mRNA transcription; actives raise or lower the signal. In outline: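 HepG2 cells were transiently transfected with multiple cis-regulated reporter units and dosed for 24 hours. The DR4 reporter mRNA was quantified by RT-PCR, 6-FAM labelling and capillary electrophoresis. Bidirectional fits used DMSO as baseline.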

Experiment [6] deals with Aryl hydrocarbon receptor (Homo sapiens) (UniProt P35869). Description: ATG_Ahr_CIS: Attagene CIS-FACTORIAL HepG2 Assay for human Aryl Hydrocarbon Receptor (Ahr) (AID 2282930). The note with it: HepG2 AhR cis-factorial reporter transcription; actives raise or lower the signal. In short, it runs like this: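 HepG2 cells transiently transfected with cis-element-driven multiplexed reporter units; endogenous AhR activity read as reporter mRNA 24 h after dosing, via RT-PCR, 6-FAM labelling, HpaI digestion and capillary electrophoresis. Bidirectional fit relative to DMSO.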
Aryl hydrocarbon receptor (Homo sapiens), sequence (P35869 whole entry, looked up): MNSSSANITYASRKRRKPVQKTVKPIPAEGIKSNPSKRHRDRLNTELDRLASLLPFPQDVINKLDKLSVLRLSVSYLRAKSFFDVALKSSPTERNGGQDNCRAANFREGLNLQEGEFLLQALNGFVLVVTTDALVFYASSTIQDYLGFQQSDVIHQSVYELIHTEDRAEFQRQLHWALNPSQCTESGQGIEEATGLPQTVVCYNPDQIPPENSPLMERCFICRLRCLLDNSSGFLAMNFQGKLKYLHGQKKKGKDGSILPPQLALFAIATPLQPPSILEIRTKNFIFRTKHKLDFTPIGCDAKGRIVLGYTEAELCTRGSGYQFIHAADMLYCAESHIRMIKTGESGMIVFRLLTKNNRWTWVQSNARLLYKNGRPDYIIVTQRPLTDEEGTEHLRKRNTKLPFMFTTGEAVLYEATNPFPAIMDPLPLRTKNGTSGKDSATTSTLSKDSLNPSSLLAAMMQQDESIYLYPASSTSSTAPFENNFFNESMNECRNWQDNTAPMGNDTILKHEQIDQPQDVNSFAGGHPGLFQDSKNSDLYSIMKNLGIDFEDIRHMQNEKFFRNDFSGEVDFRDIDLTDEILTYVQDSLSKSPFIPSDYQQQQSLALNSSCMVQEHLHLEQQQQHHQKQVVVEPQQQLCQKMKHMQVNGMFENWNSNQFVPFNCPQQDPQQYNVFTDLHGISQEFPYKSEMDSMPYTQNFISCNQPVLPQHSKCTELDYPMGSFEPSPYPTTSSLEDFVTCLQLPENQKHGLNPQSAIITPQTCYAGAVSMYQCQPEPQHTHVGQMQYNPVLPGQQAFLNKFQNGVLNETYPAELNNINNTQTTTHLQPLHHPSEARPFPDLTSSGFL

A short description of experiment [7]: ATG_AP_1_CIS: Attagene CIS-FACTORIAL HepG2 Assay for human Activator Protein 1 (AP-1) (AID 2282931). The settings on record: HepG2 Attagene cis-factorial AP-1 reporter mRNA; actives raise or lower the signal. In outline: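 HepG2 cells transiently transfected with cis-element-driven reporter transcription units, dosed for 24 hours. Reporter mRNA measured by RT-PCR, 6-FAM labelling, HpaI digestion and capillary electrophoresis. Bidirectional fitting against DMSO baseline.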

The nature of experiment [8]: ATG_AP_2_CIS: Attagene CIS-FACTORIAL HepG2 Assay for human Activator Protein 2 (AP-2) (AID 2282932). The settings on record: HepG2 AP-2 cis-reporter, Attagene transcription factor profiling; actives raise or lower the signal. In outline: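 Read-out: fluorescent reporter mRNA via RT-PCR and capillary electrophoresis, 24 h post-dose in transiently transfected HepG2. Endogenous factors drive cis-promoter reporters; gain or loss of signal fitted bidirectionally against DMSO.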

The nature of experiment [9]: ATG_BRE_CIS: Attagene CIS-FACTORIAL HepG2 Assay for human Bone Morphogenetic Protein (BMP) Response Element (BRE) (AID 2282933). The settings on record: HepG2 BMP response element reporter, Attagene transcription factor profiling; actives raise or lower the signal. In short, it runs like this: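 Multiplexed cis-reporter assay, HepG2, 24 h exposure. mRNA from reporter units quantified via RT-PCR/CE; DMSO baseline; bidirectional curve fit.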

The target of experiment [10] is Retinoic acid receptor alpha (Homo sapiens) (UniProt P10276). Put plainly: ATG_DR5_RAR_CIS: Attagene CIS-FACTORIAL HepG2 Assay for human Retinoic Acid Receptor Alpha (RARE), DR5 submotif (AID 2282934).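 As to AC50: reporter responds to endogenous RAR alpha beta and gamma in HepG2 not RARA alone.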 The note with it: HepG2 Attagene cis-factorial RARE DR5 reporter, mRNA; actives raise or lower the signal. In short, it runs like this: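 HepG2 cells transiently transfected with multiplexed reporter units; DR5 cis-element drives reporter through endogenous transcription factors. After 24 h dosing, reporter mRNA quantified by RT-PCR, fluorescent labeling, HpaI digestion and capillary electrophoresis; bidirectional fitting versus DMSO.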
Retinoic acid receptor alpha (Homo sapiens), sequence (P10276 whole entry, looked up): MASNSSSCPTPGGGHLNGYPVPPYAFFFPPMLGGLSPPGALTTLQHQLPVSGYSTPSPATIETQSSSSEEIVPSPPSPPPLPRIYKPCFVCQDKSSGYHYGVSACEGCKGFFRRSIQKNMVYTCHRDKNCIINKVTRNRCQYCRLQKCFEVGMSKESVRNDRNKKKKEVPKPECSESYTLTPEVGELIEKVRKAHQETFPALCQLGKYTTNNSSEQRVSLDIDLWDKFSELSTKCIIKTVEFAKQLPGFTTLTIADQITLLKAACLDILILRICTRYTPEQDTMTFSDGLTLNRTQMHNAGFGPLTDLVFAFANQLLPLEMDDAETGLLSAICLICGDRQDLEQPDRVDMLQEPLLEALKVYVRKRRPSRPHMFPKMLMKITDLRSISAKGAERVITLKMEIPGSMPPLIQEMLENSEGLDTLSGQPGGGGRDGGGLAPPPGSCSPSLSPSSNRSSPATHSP

The target in experiment [11] is Transcription factor E2F1 (Homo sapiens) (UniProt Q01094). Description: ATG_E2F_CIS: Attagene CIS-FACTORIAL HepG2 Assay for human E2F Transcription Factor 1 (AID 2282935). The note with it: HepG2 Attagene cis-reporter, E2F reporter RNA transcripts; actives raise or lower the signal. In short, it runs like this: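 Transient MRTU transfection of HepG2; 24 h compound exposure; RNA → oligo(dT) RT → PCR → FAM label → HpaI cut → CE fluorescence. Gain/loss of signal fit against DMSO.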
Transcription factor E2F1 (Homo sapiens), sequence (Q01094 whole entry, looked up): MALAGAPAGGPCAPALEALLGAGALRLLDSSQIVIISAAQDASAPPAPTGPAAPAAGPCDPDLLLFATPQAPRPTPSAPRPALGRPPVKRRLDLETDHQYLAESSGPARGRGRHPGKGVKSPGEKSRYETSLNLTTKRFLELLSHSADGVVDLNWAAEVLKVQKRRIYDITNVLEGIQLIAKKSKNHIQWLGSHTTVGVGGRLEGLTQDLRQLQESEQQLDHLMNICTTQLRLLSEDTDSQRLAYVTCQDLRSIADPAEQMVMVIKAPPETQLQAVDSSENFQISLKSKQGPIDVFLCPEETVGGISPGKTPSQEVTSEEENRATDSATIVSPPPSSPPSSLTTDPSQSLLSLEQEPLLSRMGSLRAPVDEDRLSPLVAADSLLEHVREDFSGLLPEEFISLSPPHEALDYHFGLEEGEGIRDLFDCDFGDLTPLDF

The nature of experiment [12]: ATG_E_Box_CIS: Attagene CIS-FACTORIAL HepG2 Assay for human Enhancer Box (E-box) (AID 2282936). The settings on record: HepG2 E-box cis-reporter transcription, actives raise or lower the signal. In outline:
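Transiently transfected HepG2, endogenous TF-driven reporters, 24 h dosing. Readout: RT-PCR plus capillary electrophoresis of fluorescent reporter fragments. Gain or loss of signal fitted bidirectionally against DMSO baseline.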

The nature of experiment [13]: ATG_EGR_CIS: Attagene CIS-FACTORIAL HepG2 Assay for human Early Growth Response 1 (EGR1) (AID 2282938). The note with it: HepG2 Attagene CIS-FACTORIAL EGR reporter mRNA; actives raise or lower the signal. In outline:
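HepG2 cells transiently transfected with cis-element-driven multiplexed reporter units, dosed for 24 h. EGR1-element reporter mRNA quantified by RT-PCR, 6-FAM labelling, HpaI digestion and capillary electrophoresis; bidirectional fit versus DMSO.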

Experiment [14] can be described thus: ATG_M_19_CIS: Attagene CIS-FACTORIAL HepG2 Assay for M19 Transcription Factor (Internal Marker) (AID 2282939). The note with it: HepG2 Attagene CIS-FACTORIAL M19 internal marker reporter; actives raise or lower the signal. In short, it runs like this:
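Signals come from fluorescence of labelled reporter-specific PCR fragments resolved by capillary electrophoresis, following 24 h treatment of HepG2 cells transfected with cis-promoter reporter units; activity was fitted in both directions relative to DMSO.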

Experiment [15] can be described thus: ATG_ERE_CIS: Attagene CIS-FACTORIAL HepG2 Assay for Estrogen Response Element (ERE) (AID 2282940). The note with it: HepG2 ERE cis-reporter, Attagene RNA transcript; actives raise or lower the signal. In short, it runs like this:
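Fluorescence of capillary-separated, FAM-labelled reporter cDNA fragments indicates reporter mRNA levels in HepG2 cells exposed to chemicals for 24 h. Transient transfection with cis-regulated units; data fitted in both directions against DMSO.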

Experiment [16] can be described thus: ATG_Ets_CIS: Attagene CIS-FACTORIAL HepG2 Assay for human Erythroblast Transformation Specific (ETS) (AID 2282941). The settings on record: HepG2 ETS cis-reporter transcription, actives raise or lower the signal. In short, it runs like this:
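Bidirectional fit versus DMSO of reporter mRNA signal, detected by RT-PCR and capillary electrophoresis in HepG2 cells transiently transfected with cis-element reporters and dosed 24 h.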

Experiment [17] deals with Hepatocyte nuclear factor 3-beta (Homo sapiens) (UniProt Q9Y261). Description: ATG_FoxA2_CIS: Attagene CIS-FACTORIAL HepG2 Assay for human Forkhead box A2 (FOXA2) (AID 2282942). The note with it: HepG2 cis-reporter transcription factor activity, 24 h; actives raise or lower the signal. In outline:
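HepG2 transiently transfected with a multiplexed cis-promoter reporter library read endogenous FOXA2 activity. After 24 h compound exposure, reporter mRNA was quantified by RT-PCR, HpaI digestion and capillary electrophoresis. Bidirectional fit against DMSO.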

Experiment [18] can be described thus: ATG_FoxO_CIS: Attagene CIS-FACTORIAL HepG2 Assay for human Forkhead box O (FoxO) (AID 2282943). The settings on record: HepG2 Attagene cis-reporter, FoxO element, mRNA; actives raise or lower the signal. In short, it runs like this: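 HepG2 cells transiently transfected with cis-element-driven reporter units report endogenous FoxO activity. After 24 h chemical exposure, reporter mRNA quantified by RT-PCR, fluorescent labeling, HpaI digestion and capillary electrophoresis; bidirectional fit versus DMSO.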

A short description of experiment [19]: ATG_GATA_CIS: Attagene CIS-FACTORIAL HepG2 Assay for human GATA Binding Protein (AID 2282944). The settings on record: HepG2 GATA cis-element reporter, Attagene multiplex mRNA; actives raise or lower the signal. In short, it runs like this:
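After transfecting HepG2 cells with multiple cis-regulated reporter units, chemicals are dosed for 24 h; isolated RNA undergoes RT-PCR and fluorescent labeling before capillary electrophoresis, with activity expressed against DMSO.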

The nature of experiment [20]: ATG_M_61_CIS: Attagene CIS-FACTORIAL HepG2 Assay for M61 Transcription Factor (Internal Marker) (AID 2282937). The note with it: HepG2 Attagene CIS-FACTORIAL M61 internal marker reporter; actives raise or lower the signal. In short, it runs like this:
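HepG2 cells transiently transfected with multiplexed cis-promoter reporter units reporting endogenous transcription factor activity, measured 24 h after dosing. Reporter mRNA quantified by RT-PCR and capillary electrophoresis; bidirectional fit against DMSO baseline.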

Results filed as inconclusive are left out. Activity calls are given as the source filed them. The calls were made as follows, unless noted: active = hit-call score of the fitted dose curve at least 0.9, where 1 is the maximum; inactive = score below 0.9.

Hepatocyte nuclear factor 3-beta (Homo sapiens), sequence (Q9Y261 whole entry, looked up): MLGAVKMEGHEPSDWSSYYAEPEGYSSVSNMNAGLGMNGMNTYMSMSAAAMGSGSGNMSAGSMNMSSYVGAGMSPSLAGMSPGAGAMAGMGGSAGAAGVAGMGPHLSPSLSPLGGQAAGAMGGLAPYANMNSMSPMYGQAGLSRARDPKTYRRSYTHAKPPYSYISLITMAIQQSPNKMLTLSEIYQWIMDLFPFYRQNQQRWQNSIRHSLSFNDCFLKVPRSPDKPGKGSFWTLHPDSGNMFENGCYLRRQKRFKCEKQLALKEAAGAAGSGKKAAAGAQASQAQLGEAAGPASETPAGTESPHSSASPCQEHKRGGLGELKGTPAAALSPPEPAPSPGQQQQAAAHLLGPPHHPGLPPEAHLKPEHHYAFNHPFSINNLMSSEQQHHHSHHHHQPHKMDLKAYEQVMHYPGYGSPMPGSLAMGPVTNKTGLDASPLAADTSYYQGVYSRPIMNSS
CCAAT/enhancer-binding protein beta (Homo sapiens), sequence (P17676 whole entry, looked up): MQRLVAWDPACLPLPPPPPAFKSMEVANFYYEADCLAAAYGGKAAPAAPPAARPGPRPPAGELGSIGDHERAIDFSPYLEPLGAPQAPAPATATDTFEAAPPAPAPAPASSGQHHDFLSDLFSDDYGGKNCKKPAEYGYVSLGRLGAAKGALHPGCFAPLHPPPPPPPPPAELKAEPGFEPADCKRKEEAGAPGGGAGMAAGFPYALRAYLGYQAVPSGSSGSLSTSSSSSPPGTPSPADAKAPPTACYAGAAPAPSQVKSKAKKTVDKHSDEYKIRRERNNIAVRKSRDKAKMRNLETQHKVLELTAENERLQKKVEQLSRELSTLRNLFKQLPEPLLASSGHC

In the case of `CC(C)C(=O)OCc1ccccc1`, the outcome in experiment [1], in [2], in experiment [3], in experiment [4], in [5] and in experiment [6] was inactive. The call in [7], in [8], in [9], in experiment [10], in experiment [11] and in experiment [12] was inactive. Further, the molecule was called inactive in experiment [13], in [14], in [15], in experiment [16], in [17] and in experiment [18]. In experiment [19], the result was inactive.
One may read the AC50 as the concentration giving half of the maximal activity seen. As to `O=C1C=CC(=O)N1c1ccc(Cc2ccc(N3C(=O)C=CC3=O)cc2)cc1`, the molecule was called inactive in [1], in [3], in [4], in experiment [6], in [7] and in experiment [8]. The result in [11], in experiment [20], in [15], in experiment [16], in [17] and in experiment [18] was inactive. The outcome in experiment [19] was inactive. Moreover, the AC50 was 33.4 µM (active) in [2]; 22.7 µM (active) in [5]; 51.2 µM (active) in experiment [9]; 59.4 µM (active) in experiment [10]; 44.9 µM (active) in experiment [12]; 21.4 µM (active) in experiment [13].
For `CN(C)C(C)(C)CO`, in experiment [1], the AC50 is 50 µM (active). Moreover, the result in experiment [2], in [3], in experiment [4], in [5], in experiment [6] and in experiment [7] was inactive. The molecule was called inactive in experiment [8], in experiment [9], in experiment [10], in experiment [11], in experiment [12] and in experiment [20]. The molecule was called inactive in experiment [13], in experiment [15], in experiment [16], in experiment [17], in experiment [18] and in experiment [19].
